Measurements published in PubChem BioAssay (EPA / NIEHS).
The source made the active and inactive calls. The calls were made as follows: active = hit-call score of the fitted dose curve at least 0.9, where 1 is the maximum; inactive = score below 0.9.

What was measured:
[1] = ATG_AP_1_CIS: Attagene CIS-FACTORIAL HepG2 Assay for human Activator Protein 1 (AP-1) (AID 2282931); settings: HepG2 Attagene cis-factorial AP-1 reporter mRNA; actives raise or lower the signal
Method in brief: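 Fluorescence of labelled PCR fragments separated by capillary electrophoresis gives reporter mRNA levels. HepG2 with transfected cis-regulated reporter units, 24 h exposure; DMSO serves as baseline for bidirectional curve fits.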

[2] = ATG_BRE_CIS: Attagene CIS-FACTORIAL HepG2 Assay for human Bone Morphogenetic Protein (BMP) Response Element (BRE) (AID 2282933); settings: HepG2 BMP response element reporter, Attagene transcription factor profiling; actives raise or lower the signal
Method in brief: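 A HepG2 multiplex reporter system measured inducible reporter mRNA 24 h post-dosing. Detection: RT-PCR, 6-FAM primer extension, HpaI digestion, capillary electrophoresis. Activity fitted bidirectionally relative to DMSO.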

[3] = biological target: Retinoic acid receptor alpha (Homo sapiens) (UniProt P10276); test: ATG_DR5_RAR_CIS: Attagene CIS-FACTORIAL HepG2 Assay for human Retinoic Acid Receptor Alpha (RARE), DR5 submotif (AID 2282934); settings: HepG2 Attagene cis-factorial RARE DR5 reporter, mRNA; actives raise or lower the signal
Sequence of Retinoic acid receptor alpha (Homo sapiens) (P10276 whole entry, looked up): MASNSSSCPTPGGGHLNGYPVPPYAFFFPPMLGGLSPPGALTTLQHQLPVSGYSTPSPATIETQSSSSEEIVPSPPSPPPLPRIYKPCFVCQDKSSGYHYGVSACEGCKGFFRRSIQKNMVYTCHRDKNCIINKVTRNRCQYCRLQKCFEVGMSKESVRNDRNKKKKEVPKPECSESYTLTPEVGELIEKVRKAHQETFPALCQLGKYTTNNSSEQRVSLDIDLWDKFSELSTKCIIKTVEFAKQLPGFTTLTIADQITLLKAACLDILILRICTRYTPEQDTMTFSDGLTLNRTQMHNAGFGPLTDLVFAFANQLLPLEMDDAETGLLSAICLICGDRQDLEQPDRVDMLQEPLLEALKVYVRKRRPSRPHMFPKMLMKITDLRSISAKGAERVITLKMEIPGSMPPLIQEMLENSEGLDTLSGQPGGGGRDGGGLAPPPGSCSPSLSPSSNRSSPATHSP
Method in brief: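 Read-out: DR5-driven reporter transcript measured by RT-PCR, 6-FAM primer extension, HpaI digest and capillary electrophoresis. Human HepG2 liver cells carry transiently transfected cis-element reporter constructs; dosing lasts 24 h. Gain or loss of signal fitted against DMSO baseline.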

[4] = ATG_E_Box_CIS: Attagene CIS-FACTORIAL HepG2 Assay for human Enhancer Box (E-box) (AID 2282936); settings: HepG2 E-box cis-reporter transcription, actives raise or lower the signal
Method in brief: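 First, HepG2 cells receive multiple cis-regulated reporter constructs by transient transfection. Next, chemicals are applied for 24 h. Finally, reporter mRNA is quantified via RT-PCR and capillary electrophoresis, with DMSO as baseline.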

[5] = ATG_M_61_CIS: Attagene CIS-FACTORIAL HepG2 Assay for M61 Transcription Factor (Internal Marker) (AID 2282937); settings: HepG2 Attagene CIS-FACTORIAL M61 internal marker reporter; actives raise or lower the signal
Method in brief: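 This endpoint serves as an internal background control within a multiplexed HepG2 cis-reporter panel. Cells are exposed for 24 h; reporter mRNA is amplified, fluorescently labelled and sized by capillary electrophoresis, with DMSO as negative control.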

[6] = ATG_EGR_CIS: Attagene CIS-FACTORIAL HepG2 Assay for human Early Growth Response 1 (EGR1) (AID 2282938); settings: HepG2 Attagene CIS-FACTORIAL EGR reporter mRNA; actives raise or lower the signal
Method in brief: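 HepG2, transient MRTU transfection (cis promoters), 24 h compound. RNA → RT (oligo-dT) → PCR → 6-FAM labelling → HpaI cut → CE fluorescence. Bidirectional fit, DMSO baseline.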

[7] = ATG_M_19_CIS: Attagene CIS-FACTORIAL HepG2 Assay for M19 Transcription Factor (Internal Marker) (AID 2282939); settings: HepG2 Attagene CIS-FACTORIAL M19 internal marker reporter; actives raise or lower the signal
Method in brief: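 Chemical-treated HepG2 (24 h) with MRTU constructs; reporter transcripts detected by fluorescent RT-PCR fragment analysis on capillary electrophoresis. Internal background marker, DMSO as baseline.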

[8] = ATG_ERE_CIS: Attagene CIS-FACTORIAL HepG2 Assay for Estrogen Response Element (ERE) (AID 2282940); settings: HepG2 ERE cis-reporter, Attagene RNA transcript; actives raise or lower the signal
Method in brief: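 Human liver cells (HepG2) bearing transiently transfected, promoter-regulated reporter units were exposed 24 h. Reporter mRNA induction was detected by capillary electrophoresis of labelled RT-PCR products and fitted bidirectionally to DMSO.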

[9] = biological target: Transcription factor E2F1 (Homo sapiens) (UniProt Q01094); test: ATG_E2F_CIS: Attagene CIS-FACTORIAL HepG2 Assay for human E2F Transcription Factor 1 (AID 2282935); settings: HepG2 Attagene cis-reporter, E2F reporter RNA transcripts; actives raise or lower the signal
Sequence of Transcription factor E2F1 (Homo sapiens) (Q01094 whole entry, looked up): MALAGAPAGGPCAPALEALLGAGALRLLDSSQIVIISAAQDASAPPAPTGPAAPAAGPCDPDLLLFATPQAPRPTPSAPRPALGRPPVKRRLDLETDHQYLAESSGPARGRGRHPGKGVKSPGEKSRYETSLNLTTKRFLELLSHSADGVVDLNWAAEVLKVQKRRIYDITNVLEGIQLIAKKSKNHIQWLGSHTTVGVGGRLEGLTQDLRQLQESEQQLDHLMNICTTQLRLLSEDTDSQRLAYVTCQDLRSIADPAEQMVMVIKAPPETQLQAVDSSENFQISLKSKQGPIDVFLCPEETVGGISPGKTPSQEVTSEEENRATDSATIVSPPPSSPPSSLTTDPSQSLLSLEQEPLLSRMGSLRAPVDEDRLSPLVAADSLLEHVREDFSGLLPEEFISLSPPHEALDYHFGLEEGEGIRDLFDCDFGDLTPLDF
Method in brief: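 Measures reporter transcript levels via RT-PCR with capillary electrophoresis detection in HepG2 cells harboring cis-regulated reporter units; 24 h post-dose; bidirectional curve fitting with DMSO as baseline.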

Row | SMILES | AC50 [1] | outcome [2] | outcome [3] | outcome [4] | outcome [5] | outcome [6] | outcome [7] | AC50 [8] | outcome [1] | outcome [9] | outcome [8] | AC50 [4] | AC50 [6] | AC50 [7]
1 | CNC(=O)O/N=C/C(C)(C)S(C)=O (configuration not stated) | 73 µM (active) | inactive | inactive | inactive | inactive | inactive | inactive | 84.1 µM (active) | – | – | – | – | – | –
2 | CC(=[OH+])/C=C(/C)[O-].CC(=[OH+])/C=C(/C)[O-].CC(=[OH+])/C=C(/C)[O-].[Al] | – | inactive | – | inactive | inactive | inactive | inactive | – | inactive | inactive | inactive | – | – | –
3 | CCOP(OCC)OCC | – | inactive | inactive | inactive | inactive | inactive | inactive | – | inactive | inactive | inactive | – | – | –
4 | O=P(O)(O)CN(CP(=O)(O)O)CP(=O)(O)O | – | inactive | inactive | inactive | inactive | inactive | inactive | – | inactive | inactive | inactive | – | – | –
5 | CC(=O)C(Cl)C(=O)N(C)C (configuration not stated) | – | inactive | – | inactive | inactive | inactive | inactive | – | inactive | – | inactive | – | – | –
6 | COc1ccc(C=O)cc1OC | – | inactive | inactive | inactive | inactive | inactive | inactive | 15.2 µM (active) | inactive | inactive | – | – | – | –
7 | C=CC#N | – | inactive | inactive | inactive | inactive | inactive | inactive | 71.5 µM (active) | inactive | inactive | – | – | – | –
8 | CCc1ccccc1C | – | inactive | inactive | inactive | inactive | inactive | inactive | – | inactive | inactive | inactive | – | – | –
9 | C=CC(=O)OCCCCCC(C)C | – | inactive | inactive | inactive | inactive | inactive | inactive | – | inactive | inactive | inactive | – | – | –
10 | N#CCc1ccc(Cl)cc1 | – | inactive | inactive | inactive | inactive | inactive | inactive | – | inactive | inactive | inactive | – | – | –
11 | O=C(Nc1ccc2[nH]ccc2c1)c1cc2cc(F)ccc2n1Cc1cccc(F)c1 | 7.29 µM (active) | inactive | inactive | – | inactive | – | – | – | – | – | inactive | 19.2 µM (active) | 11 µM (active) | 13.7 µM (active)
12 | O=C(Cl)c1ccc(Cl)cc1 | – | inactive | inactive | inactive | inactive | inactive | inactive | – | inactive | inactive | inactive | – | – | –
13 | COP(=S)(OC)Oc1c(Cl)cc(C)cc1Cl | – | inactive | inactive | inactive | inactive | inactive | inactive | 9.77 µM (active) | inactive | inactive | – | – | – | –
